USP2a block = inhibitors of human ubiquitin-specific protease USP2a; Potency, µM (titrated, usually from 38.3 µM), for the others: at the top dose activity change, negative = inhibition, hits mostly inhibitors; actives 0.01% (n = 330,000); O75604; USP2 core, Ub-CHOP2 coupled fluorogenic reporter, 485/531;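 note: plate controls were DMSO wells for no effect and full inhibition by NEM control for full effect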
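Cell-free coupled assay: 10nM USP2 core preincubated 30min RT with compound in Tris-HCl pH 8.0/CaCl2/CHAPS buffer, then 25nM Ub-CHOP2 and 25nM reporter substrate; fluorescence (Ex 485/Em 531) read after 60min RT, normalized to NEM inhibition, concentration-response curves fitted.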
RGS4 inh = blocks human RGS4-accelerated GTP hydrolysis; P49798; Transcreener GDP fluorescence polarization, RGS4-accelerated GTP hydrolysis; Potency, µM (titrated, usually from 114 µM), for inactives: at the highest dose activity change, negative = inhibition, actives largely listed as inhibitors; actives 0.039% (n = 390,000); note: % is set by controls: 0 for no effect and ±100 for the full control effect; nearly all actives have a fitted effect of over 75% in size
Target sequence (P49798 whole entry, looked up): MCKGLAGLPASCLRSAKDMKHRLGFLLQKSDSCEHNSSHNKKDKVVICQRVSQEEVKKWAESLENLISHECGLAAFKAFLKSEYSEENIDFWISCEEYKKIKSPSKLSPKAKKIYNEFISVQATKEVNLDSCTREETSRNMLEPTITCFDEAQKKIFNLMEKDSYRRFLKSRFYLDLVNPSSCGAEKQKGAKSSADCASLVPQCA
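MLSMR compounds (23 nl, pin-transferred) preincubated 10 min at room temperature with a 500nM (2x) first reagent, then RGS4 at 900nM (2x) plus Transcreener GDP mix added; fluorescence polarization (620/688 nm) read before and after 90 min at 30 °C.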
TSG101-PTAP inh = blocks PTAP/TSG101 interaction to inhibit HIV-1 budding; Q99816; Fluorescence polarization, FITC-PTAP peptide / Tsg101 binding; Potency, µM (titrated, usually from 115 µM), for inactives: at the top dose activity change, negative = inhibition, usual class: inhibitors; 340,000 tested, under 10 active; AID 493005; active = well fitted inhibition curve with a large enough effect in the main read-out, with a control signal flat, not every such curve was filed as active; inconclusive = small, poorly fitted or top-dose-only effect, or effect the other way, or a change in a side signal; inactive = no such curve, though single readings can be large or run the other way; note: % of control where 0% means no effect
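Fluorescence anisotropy tracks displacement of a FITC-tagged PTAP peptide (50 nM) from the Tsg101 binding domain (10 uM), following a 20 min room-temperature incubation at pH 7.5.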
Eya2 phos inh = Eya2 (human) phosphatase inhibition; AID 488837; actives 0.006% (n = 330,000); Potency, µM (titrated, usually from 76.9 µM), for the others: at the highest dose activity, negative = inhibition, hits mostly inhibitors; O00167; recombinant Eya2, OMFP fluorescence dephosphorylation (OMFP is methylfluorescein phosphate); note: % is set by controls: 0 for no effect and ±100 for the full control effect
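Eya2 protein (added as 0.2 uM solution) was preincubated with compound for 10 min at ambient temperature in 50 mM HEPES pH 7.5, 50 mM NaCl, 5 uM MgCl2, 0.05% BSA, 1 mM DTT. OMFP (added at 50 uM) then reacted 10 min; fluorescence read at 485/525 nm.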
* hit, by the source's call; i = inactive; ? = inconclusive; · = no result shown; ! = not active in a repeat; [ ] = remark or other dose. Only some compounds are listed: those with a hit (about 0.046% of all), similar ones and a draw of the others. Unless noted, calls come from the whole dose curve; as a rule, active = well fitted curve in the direction sought with a large enough effect; inconclusive = small, poorly fitted or top-dose-only effect, or another doubt; inactive = no such curve, though single readings can be large; an effect the other way counts as inactive or inconclusive. Potency is the fitted concentration of half-maximal effect.

SMILES | USP2a block | RGS4 inh | TSG101-PTAP inh | Eya2 phos inh
COc1ccc(C(=O)NCC(=O)OCC(=O)c2ccc3ccccc3c2)cc1 | · | 1% | · | ·
CCn1nc(-c2ccc(C)cc2)nc2c(=O)n(C)c(=O)nc1-2 | · | -32% | · | ·
C=C1c2cccc(O)c2C(=O)C2C(=O)[C@]3(O)C(=O)C(C(N)=O)C(=O)[C@@H](N(C)C)[C@@H]3[C@@H](O)[C@H]12 (stereo not given in full) | 7.1µM* | -130% | -1% | -2%
Cc1ccc2nc(-c3ccc(N=Nc4cc(S(=O)(=O)O)c5ccccc5c4O)cc3)sc2c1S(=O)(=O)O | · | -18% | · | ·
OCC1OC(Oc2cccc3ccccc23)C(O)C(O)C1O (stereo not given) | -1% | 3% | -4% | 6%
O=C1C2C3CCCC3=C3CCCC3C2C(=O)N1c1ccccc1Cl (stereo not given) | · | -3% | · | ·
O=Nc1ccc2oc(=O)ccc2c1 | · | 6µM* | · | 4%
Cc1ccc(S(=O)(=O)N2CCN(c3nc(-c4cccnc4)nc4ccccc34)CC2)cc1 | · | 2% | · | ·
O=c1[nH]c(=S)[nH]c(-c2ccccc2)c1Cc1c(O)ccc2ccccc12 | · | 2.1µM* | · | 6%
c1ccc(CSc2nc3ncccc3[nH]2)cc1 | · | -6% | · | ·
O=C(Nc1ccncc1)C1C(=O)c2ccccc2N(Cc2ccccc2)C1=O (stereo not given) | · | -32% | · | ·
CCCCCCCCCCCCCCCC(=O)OC(CC(=O)O)C[N+](C)(C)C (stereo not given) | -15% | 19µM*! | 0% | -13%
CCCCCCCCCCCCCC(=O)O[C@H](CC(=O)O)C[N+](C)(C)C | · | -161%[56.9 µM] | · | ·
COc1cc(/C=C(\C#N)C(=O)Nc2nnc(C(F)(F)F)s2)ccc1OCc1ccc(C(F)(F)F)cc1C(F)(F)F | · | 19µM* | · | 1%
Cc1ccc(S(=O)(=O)N2CCN(S(=O)(=O)c3ccc4c(c3)OCCCO4)CC2)cc1 | · | -19% | · | ·
COc1cc(/C=C(/C#N)C(=O)Nc2ccccc2)ccc1OCc1ccc(C(=O)O)cc1 | 1% | -25% | -4% | 2%
N[C@H](Cc1c[nH]c2ccccc12)C(=O)O | · | 21µM* | · | ·
CC(N)(Cc1ccc(O)c(O)c1)C(=O)O (stereo not given) | · | 11µM* | · | -5%
O=[S+]([O-])([O-])c1ccc2c(c1)cc([S+](=O)([O-])[O-])c1nn(-c3ccc(/C=C/c4ccc(-n5nc6c([S+](=O)([O-])[O-])cc7cc([S+](=O)([O-])[O-])ccc7c6n5)cc4[S+](=O)([O-])[O-])c([S+](=O)([O-])[O-])c3)nc12 | · | -44% | · | ·
CN(Cc1ccccc1)C(=O)NC1CCCCC1 | 1% | 26% | -6% | -2%
COc1ccccc1NC(=O)C(C)OC(=O)C1CC(=O)N(c2ccc3c(c2)OCCO3)C1 (stereo not given) | 1% | -30% | 28µM* | -5%
O=C(O)c1ccccc1S(=O)(=O)Cc1ccccc1 | 2% | 25% | -14% | -10%
Cn1ncc(S(=O)(=O)Cc2ccccc2)c(Br)c1=O | · | 2.7µM* | · | 9%
COc1cccc(Sc2nc(N(C)C)ncc2S(=O)(=O)c2ccc(Cl)cc2)c1 | · | 27% | · | ·
CC(C)(Sc1ccc(CCN(CCCCC2CCCCC2)C(=O)NC2CCCCC2)cc1)C(=O)O | 1% | 27µM*! | -8% | 3%
SMILES | USP2a block | RGS4 inh | TSG101-PTAP inh | Eya2 phos inh
Cc1ccc(S(=O)(=O)NC(Cc2ccccc2)C(=O)NN)cc1 (stereo not given) | 1% | -39% | 0% | -10%
O=C(Cn1cnc2c(nc3n2CCCCC3)c1=O)Nc1ccc(F)c(Cl)c1 | · | 13% | · | ·
O=C(O)c1cc(O)c2c(c1)[C@@H]([C@H]1c3cc(C(=O)O)cc(O)c3C(=O)c3c(O[C@@H]4O[C@H](CO)[C@@H](O)[C@H](O)[C@H]4O)cccc31)c1cccc(O[C@@H]3O[C@H](CO)[C@@H](O)[C@H](O)[C@H]3O)c1C2=O | 2µM* | -120% | -8% | ?
CCCCCCCCCC(=O)OCC(CO)OC(=O)CCCCCCCCC (stereo not given) | · | 27µM* | · | ·
CC(=O)c1ccc(C2CC34CNS(=O)(=O)C3CC2O4)cc1 (stereo not given) | · | 1% | · | ·
O=S(=O)(c1cccc(C(F)(F)F)c1)n1c(/C=C/c2ccccc2)nc2ccccc21 | · | 4% | · | ·
Cc1cc(=O)c2c(O)c3c(O)cc(O)c4c5c(O)cc(O)c6c(O)c7c(=O)cc(C)c8c1c2c(c34)c(c65)c78 | · | i | · | ·
COc1ccccc1C1NC(c2ccc3c(c2)OCO3)=CC(c2cc(Cl)ccc2O)N1 (stereo not given) | · | -20% | · | ·
NC(=S)c1ccc[n+]([C@@H]2O[C@@H](COP(=O)([O-])OP(=O)(O)OC[C@H]3O[C@@H](n4cnc5c(N)ncnc54)[C@H](OP(=O)(O)O)[C@@H]3O)C(O)C2O)c1 (stereo not given in full) | · | 27µM* | · | 4%
CCOc1c2c(c(-c3ccc4c(c3)OCO4)c3cc(OC)c(OC)cc13)C(=O)OC2 | · | -10% | · | ·

Bioassay records as filed in PubChem.
